Assay results as given in the supplement of paper PMC12819154, “High-throughput peptide-centric local stability assay extends protein–ligand identification to membrane proteins, tissues and bacteria” (Nature Structural & Molecular Biology, 2025).

What follows are targets tested with CN[C@@H]1C[C@H]2O[C@@](C)([C@@H]1OC)n1c3ccccc3c3c4c(c5c6ccccc6n2c5c31)C(=O)NC4 [staurosporine] (assay: log2 fold change of tryptic peptide abundance, ligand vs vehicle (limited proteolysis) (log2 ratio); higher = more trypsin-susceptible (destabilized)). Conditions: ligand concentration: 20 uM; sample: mouse liver crude lysate; replicate design: treated separately.

Sequence of UniProt Q99LC5 (Q99LC5 whole entry): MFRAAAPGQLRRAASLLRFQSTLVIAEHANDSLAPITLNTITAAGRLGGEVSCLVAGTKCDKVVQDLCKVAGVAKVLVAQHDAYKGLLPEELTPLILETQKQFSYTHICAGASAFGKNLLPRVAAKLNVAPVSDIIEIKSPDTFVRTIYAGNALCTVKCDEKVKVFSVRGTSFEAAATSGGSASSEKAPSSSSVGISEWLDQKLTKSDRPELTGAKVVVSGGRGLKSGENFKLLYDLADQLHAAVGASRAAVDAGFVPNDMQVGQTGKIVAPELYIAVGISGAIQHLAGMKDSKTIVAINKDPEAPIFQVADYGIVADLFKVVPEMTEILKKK
Sequence of UniProt Q61831 (Q61831 whole entry): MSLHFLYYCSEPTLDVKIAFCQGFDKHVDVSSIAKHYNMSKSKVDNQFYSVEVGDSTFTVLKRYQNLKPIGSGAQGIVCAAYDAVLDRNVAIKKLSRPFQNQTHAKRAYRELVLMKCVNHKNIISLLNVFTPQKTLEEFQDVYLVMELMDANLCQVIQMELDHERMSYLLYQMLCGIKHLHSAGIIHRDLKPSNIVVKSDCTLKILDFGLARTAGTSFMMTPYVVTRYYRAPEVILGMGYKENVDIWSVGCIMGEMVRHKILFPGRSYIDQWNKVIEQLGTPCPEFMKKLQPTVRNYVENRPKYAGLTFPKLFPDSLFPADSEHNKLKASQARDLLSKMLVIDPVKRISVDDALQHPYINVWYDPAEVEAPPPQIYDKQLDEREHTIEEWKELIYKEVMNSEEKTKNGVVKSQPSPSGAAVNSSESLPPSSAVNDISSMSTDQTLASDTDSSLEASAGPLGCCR
Sequence of UniProt P34914 (P34914 whole entry): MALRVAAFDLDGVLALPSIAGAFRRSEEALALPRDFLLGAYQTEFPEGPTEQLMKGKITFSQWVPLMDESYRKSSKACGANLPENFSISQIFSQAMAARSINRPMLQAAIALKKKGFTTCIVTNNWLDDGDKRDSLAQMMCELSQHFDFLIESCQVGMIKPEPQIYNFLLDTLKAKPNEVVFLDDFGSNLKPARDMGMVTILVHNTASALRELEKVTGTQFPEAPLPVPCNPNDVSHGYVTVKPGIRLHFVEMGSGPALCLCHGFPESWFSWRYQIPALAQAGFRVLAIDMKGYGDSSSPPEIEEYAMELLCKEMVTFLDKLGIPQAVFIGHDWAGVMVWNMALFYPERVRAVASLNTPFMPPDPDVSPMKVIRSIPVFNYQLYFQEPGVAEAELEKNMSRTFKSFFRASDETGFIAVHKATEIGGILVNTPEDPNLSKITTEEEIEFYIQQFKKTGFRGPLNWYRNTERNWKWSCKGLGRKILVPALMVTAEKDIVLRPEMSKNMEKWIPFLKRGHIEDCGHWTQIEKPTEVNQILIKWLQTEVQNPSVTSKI
Sequence of UniProt Q6P9R2 (Q6P9R2 whole entry): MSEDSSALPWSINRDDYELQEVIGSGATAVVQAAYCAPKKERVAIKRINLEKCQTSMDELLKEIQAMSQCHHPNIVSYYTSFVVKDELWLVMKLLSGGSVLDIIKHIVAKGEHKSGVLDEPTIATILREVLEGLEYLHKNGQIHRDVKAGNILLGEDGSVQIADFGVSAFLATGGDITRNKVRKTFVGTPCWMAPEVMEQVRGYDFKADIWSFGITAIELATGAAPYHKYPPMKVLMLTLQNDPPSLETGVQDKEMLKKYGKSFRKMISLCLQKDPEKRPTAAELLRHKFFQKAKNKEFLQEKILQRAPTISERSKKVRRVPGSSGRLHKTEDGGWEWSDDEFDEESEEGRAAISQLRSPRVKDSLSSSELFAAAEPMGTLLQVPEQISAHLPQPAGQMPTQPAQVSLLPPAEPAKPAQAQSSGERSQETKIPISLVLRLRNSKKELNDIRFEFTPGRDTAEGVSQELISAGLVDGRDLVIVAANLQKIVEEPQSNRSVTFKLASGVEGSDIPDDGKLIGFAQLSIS
Sequence of UniProt Q9JLB2 (Q9JLB2 whole entry): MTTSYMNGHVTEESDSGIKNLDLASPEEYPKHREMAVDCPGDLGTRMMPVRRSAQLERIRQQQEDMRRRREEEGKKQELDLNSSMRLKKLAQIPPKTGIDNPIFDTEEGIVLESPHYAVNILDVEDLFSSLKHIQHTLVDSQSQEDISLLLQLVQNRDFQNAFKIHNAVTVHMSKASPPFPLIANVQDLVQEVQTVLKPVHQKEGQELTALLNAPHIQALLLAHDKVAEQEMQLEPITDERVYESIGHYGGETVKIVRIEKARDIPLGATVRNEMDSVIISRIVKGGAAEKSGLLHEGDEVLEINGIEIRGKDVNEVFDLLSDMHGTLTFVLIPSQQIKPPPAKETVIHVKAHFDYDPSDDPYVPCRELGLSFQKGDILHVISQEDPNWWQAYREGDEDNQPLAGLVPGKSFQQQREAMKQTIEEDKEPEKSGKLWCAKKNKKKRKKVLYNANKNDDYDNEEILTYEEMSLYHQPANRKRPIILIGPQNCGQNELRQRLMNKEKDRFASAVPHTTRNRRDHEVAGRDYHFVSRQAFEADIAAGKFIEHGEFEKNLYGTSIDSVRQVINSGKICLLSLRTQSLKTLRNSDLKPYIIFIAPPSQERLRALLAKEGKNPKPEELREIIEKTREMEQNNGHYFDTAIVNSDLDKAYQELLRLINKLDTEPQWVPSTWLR
Sequence of UniProt Q9CRD0 (Q9CRD0 whole entry): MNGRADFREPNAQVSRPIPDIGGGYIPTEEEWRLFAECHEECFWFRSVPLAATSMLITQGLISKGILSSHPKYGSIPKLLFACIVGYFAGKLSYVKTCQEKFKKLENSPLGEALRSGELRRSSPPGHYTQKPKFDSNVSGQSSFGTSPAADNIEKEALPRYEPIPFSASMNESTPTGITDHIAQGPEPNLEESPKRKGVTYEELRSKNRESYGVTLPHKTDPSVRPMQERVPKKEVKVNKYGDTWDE
Sequence of UniProt Q9QZL0 (Q9QZL0 whole entry): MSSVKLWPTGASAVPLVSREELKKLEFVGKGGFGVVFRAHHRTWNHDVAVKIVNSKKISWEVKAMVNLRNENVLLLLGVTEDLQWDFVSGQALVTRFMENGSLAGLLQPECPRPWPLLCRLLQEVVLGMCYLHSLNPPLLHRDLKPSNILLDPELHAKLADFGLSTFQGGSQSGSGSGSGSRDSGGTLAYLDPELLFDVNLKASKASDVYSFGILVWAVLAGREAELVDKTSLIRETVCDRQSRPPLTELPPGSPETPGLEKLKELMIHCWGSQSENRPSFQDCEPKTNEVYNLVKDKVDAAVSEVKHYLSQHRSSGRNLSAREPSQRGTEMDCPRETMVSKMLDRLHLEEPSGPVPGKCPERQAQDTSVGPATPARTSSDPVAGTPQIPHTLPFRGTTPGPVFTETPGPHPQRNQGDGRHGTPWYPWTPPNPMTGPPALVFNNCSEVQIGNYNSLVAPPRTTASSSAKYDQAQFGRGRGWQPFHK
Sequence of UniProt Q925I1 (Q925I1 whole entry): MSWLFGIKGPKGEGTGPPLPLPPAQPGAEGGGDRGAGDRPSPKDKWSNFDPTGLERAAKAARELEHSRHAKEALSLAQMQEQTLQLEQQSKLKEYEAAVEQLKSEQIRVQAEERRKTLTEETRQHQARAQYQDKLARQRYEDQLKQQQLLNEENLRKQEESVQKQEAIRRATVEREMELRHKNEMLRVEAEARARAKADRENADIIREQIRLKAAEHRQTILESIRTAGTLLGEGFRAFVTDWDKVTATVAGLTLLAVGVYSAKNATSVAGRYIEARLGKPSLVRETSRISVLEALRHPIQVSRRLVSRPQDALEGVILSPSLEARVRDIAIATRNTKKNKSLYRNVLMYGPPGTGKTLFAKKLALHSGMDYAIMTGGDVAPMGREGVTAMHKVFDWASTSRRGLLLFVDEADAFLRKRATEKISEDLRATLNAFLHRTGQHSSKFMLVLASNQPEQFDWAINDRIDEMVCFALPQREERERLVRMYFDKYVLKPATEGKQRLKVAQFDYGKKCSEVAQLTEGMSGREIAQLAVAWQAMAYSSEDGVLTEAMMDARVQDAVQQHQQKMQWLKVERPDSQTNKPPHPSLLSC
Sequence of UniProt Q8VEB1 (Q8VEB1 whole entry): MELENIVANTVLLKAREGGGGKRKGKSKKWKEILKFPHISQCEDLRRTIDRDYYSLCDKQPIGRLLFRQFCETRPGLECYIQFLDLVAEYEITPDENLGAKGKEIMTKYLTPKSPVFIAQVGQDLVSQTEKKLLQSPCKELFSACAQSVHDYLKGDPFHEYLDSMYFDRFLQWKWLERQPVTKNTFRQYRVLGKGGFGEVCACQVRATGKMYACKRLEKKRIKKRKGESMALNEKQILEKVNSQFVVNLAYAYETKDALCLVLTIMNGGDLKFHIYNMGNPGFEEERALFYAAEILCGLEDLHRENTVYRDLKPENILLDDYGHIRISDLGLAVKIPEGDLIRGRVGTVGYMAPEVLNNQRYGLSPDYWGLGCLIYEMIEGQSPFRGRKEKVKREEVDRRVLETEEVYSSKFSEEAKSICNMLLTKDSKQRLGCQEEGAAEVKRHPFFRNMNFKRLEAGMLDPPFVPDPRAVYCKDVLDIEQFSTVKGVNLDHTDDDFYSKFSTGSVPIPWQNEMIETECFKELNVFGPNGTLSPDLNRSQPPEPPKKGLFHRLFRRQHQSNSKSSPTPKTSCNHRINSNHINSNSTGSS
Sequence of UniProt Q66GT5 (Q66GT5 whole entry): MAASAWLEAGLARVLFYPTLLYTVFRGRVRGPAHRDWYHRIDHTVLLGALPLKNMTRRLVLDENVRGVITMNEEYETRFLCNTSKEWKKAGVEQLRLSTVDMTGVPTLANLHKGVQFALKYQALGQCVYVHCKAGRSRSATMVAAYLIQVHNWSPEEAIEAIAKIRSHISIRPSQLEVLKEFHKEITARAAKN
Sequence of UniProt Q8VCR2 (Q8VCR2 whole entry): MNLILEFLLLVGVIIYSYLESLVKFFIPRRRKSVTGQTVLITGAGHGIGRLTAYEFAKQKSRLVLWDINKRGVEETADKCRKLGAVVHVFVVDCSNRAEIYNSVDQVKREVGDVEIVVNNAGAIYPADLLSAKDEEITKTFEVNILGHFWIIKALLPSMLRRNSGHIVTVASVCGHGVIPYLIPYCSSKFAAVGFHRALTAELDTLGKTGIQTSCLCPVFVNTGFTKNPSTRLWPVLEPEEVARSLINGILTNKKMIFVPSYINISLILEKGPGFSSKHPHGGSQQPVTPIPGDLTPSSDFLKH

**Q.** Which log2 fold change does the source give for “UniProt Q8VCR2 (peptide sequence: ALLPSMLR, peptide start residue: 154)” here?
**A.** The log2 fold change was -0.279.

**Q.** For “UniProt Q8VDM4 (peptide sequence: SETELKDTYAR, peptide start residue: 546)”, which log2 fold change is on record?
**A.** Its log2 fold change is -1.29.

**Q.** For “UniProt Q80ZM8 (peptide sequence: YFNPCYATAR, peptide start residue: 227)”, which log2 fold change is on record?
**A.** The log2 fold change was 1.12.

**Q.** With “UniProt Q9QZL0 (peptide sequence: DLKPSNILLDPELHAK, peptide start residue: 143)” as the target, how does the log2 fold change read?
**A.** The log2 fold change was -1.1.

**Q.** With “UniProt Q91VF2 (peptide sequence: TSNMENIK, peptide start residue: 105)” as the target, how does the log2 fold change read?
**A.** Its log2 fold change is 0.598.

**Q.** How did the log2 fold change turn out when “UniProt Q925I1 (peptide sequence: LGKPSLVR, peptide start residue: 278)” was run?
**A.** The log2 fold change was 0.434.

**Q.** With “UniProt Q6ZWQ0 (peptide sequence: INDRWQHLFDVIGSR, peptide start residue: 5986)” as the target, how does the log2 fold change read?
**A.** The log2 fold change was 0.927.

**Q.** How did the log2 fold change turn out when “UniProt Q8VEB1 (peptide sequence: DLKPENILLDDYGHIR, peptide start residue: 311)” was run?
**A.** The log2 fold change was -0.743.

**Q.** How did the log2 fold change turn out when “UniProt Q61036 (peptide sequence: ELLQHPFLK, peptide start residue: 493)” was run?
**A.** The log2 fold change was -2.37.

**Q.** “UniProt O54785 (peptide sequence: GFFGQAIK, peptide start residue: 340)” was tested. Which log2 fold change did it give?
**A.** The log2 fold change was -0.88.

**Q.** Which log2 fold change does the source give for “UniProt P34928 (peptide sequence: AWFSEAFGK, peptide start residue: 70)” here?
**A.** The log2 fold change was 0.496.

**Q.** For “UniProt O88351 (peptide sequence: DLKPENIVLQQGEKR, peptide start residue: 145)”, which log2 fold change is on record?
**A.** Its log2 fold change is -0.744.

**Q.** “UniProt Q9JLB2 (peptide sequence: DRFASAVPHTTR, peptide start residue: 505)” was tested. Which log2 fold change did it give?
**A.** Its log2 fold change is 0.704.

**Q.** Which log2 fold change does the source give for “UniProt Q6P9R2 (peptide sequence: EVLEGLEYLHK, peptide start residue: 129)” here?
**A.** Its log2 fold change is -0.823.

**Q.** With “UniProt Q9CRD0 (peptide sequence: FKKLENSPLGEALR, peptide start residue: 102)” as the target, how does the log2 fold change read?
**A.** Its log2 fold change is 0.663.

**Q.** Which log2 fold change does the source give for “UniProt Q8JZU2 (peptide sequence: FIHDQTSSNPK, peptide start residue: 150)” here?
**A.** Its log2 fold change is 0.438.

**Q.** For “UniProt O70318 (peptide sequence: RVTPLPFQPQASSHETLNVVEEK, peptide start residue: 654)”, which log2 fold change is on record?
**A.** Its log2 fold change is -0.88.

**Q.** Which log2 fold change does the source give for “UniProt Q99LC5 (peptide sequence: TIYAGNALCTVK, peptide start residue: 147)” here?
**A.** The log2 fold change was 0.35.

**Q.** How did the log2 fold change turn out when “UniProt Q66GT5 (peptide sequence: IDHTVLLGALPLK, peptide start residue: 41)” was run?
**A.** Its log2 fold change is 0.379.

**Q.** “UniProt Q9WTU6 (peptide sequence: MLVIDPDKR, peptide start residue: 301)” was tested. Which log2 fold change did it give?
**A.** Its log2 fold change is -1.15.

**Q.** With “UniProt Q9QZD8 (peptide sequence: MTGMALQVVR, peptide start residue: 43)” as the target, how does the log2 fold change read?
**A.** The log2 fold change was 0.567.

**Q.** How did the log2 fold change turn out when “UniProt Q61831 (peptide sequence: DLKPSNIVVK, peptide start residue: 151)” was run?
**A.** The log2 fold change was -1.06.

**Q.** With “UniProt Q76M72 (peptide sequence: WLIVTNKPQK, peptide start residue: 285)” as the target, how does the log2 fold change read?
**A.** The log2 fold change was -2.63.

**Q.** Which log2 fold change does the source give for “UniProt P27659 (peptide sequence: LLPLRQKK, peptide start residue: 170)” here?
**A.** Its log2 fold change is -0.616.

**Q.** For “UniProt Q99LB7 (peptide sequence: AYGIESHVLSPAETK, peptide start residue: 175)”, which log2 fold change is on record?
**A.** Its log2 fold change is -0.446.

**Q.** How did the log2 fold change turn out when “UniProt P10649 (peptide sequence: YIATPIFSK, peptide start residue: 203)” was run?
**A.** The log2 fold change was 0.584.

**Q.** “UniProt P34914 (peptide sequence: NWKWSCK, peptide start residue: 471)” was tested. Which log2 fold change did it give?
**A.** Its log2 fold change is 0.437.

**Q.** For “UniProt Q9WVJ2 (peptide sequence: GSIDEVDKR, peptide start residue: 322)”, which log2 fold change is on record?
**A.** The log2 fold change was -0.456.

**Q.** How did the log2 fold change turn out when “UniProt Q91Y86 (peptide sequence: MLVIDASKR, peptide start residue: 301)” was run?
**A.** Its log2 fold change is -1.79.

**Q.** For “UniProt Q9DBN5 (peptide sequence: NEKDLEEIPSNVR, peptide start residue: 804)”, which log2 fold change is on record?
**A.** The log2 fold change was -1.06.

**Q.** Which log2 fold change does the source give for “UniProt Q8VCC2 (peptide sequence: LAELFTNQR, peptide start residue: 97)” here?
**A.** Its log2 fold change is -0.315.
